In PubChem BioAssay (Tox21):
Active and inactive are the calls of the source. Calls follow the shape of the dose curve; as a rule, active = well fitted curve in the direction sought with a large enough effect in the repeat runs; inconclusive = weak or mixed curves; inactive = flat fitted curve, though single readings scatter.

experiment: qHTS assay to test for compound auto fluorescence at 590 nm (red) in HEK293 cells (AID 720679); conditions: red autofluorescence 540/590 nm; series mostly up to 46 µM
Excerpt: National Center for Advancing Translational Sciences [NCATS]
NIH Chemical Genomics Center [NCGC]
U.S. Environmental Protection Agency [EPA]
National Institutes of Environmental Health Sciences [NIEHS]
National Toxicology Program [NTP]
U.S. Food and Drug Administration [FDA]
Compound auto fluorescence often interferes with screening of the compound library against various biological targets and signaling pathways. Some of these compounds may have fluorophoric properties. Such properties may interfere with the assay outputs resulting in false positives and/or negatives. To decrease such complications and ensure the compound activities are relevant in terms of biological response, the Tox21 10K compound library was screened for auto fluorescence.
From the fluorophores used as reporter signals in our screening assays, the auto fluorescence equivalencies of compounds against three fluorophores have been evaluated: Triamterene, Fluorescein and Rose Bengal sodium for blue, green and red fluorescence, respectively. The fluorescence intensities were measured using Excitation/Emission wavelengths at 405/460nm, 485/535nm and 540/590nm for blue, green and red labels, respectively. This assay includes the red fluorescence data.
Tox21 Assay Protocol Summary:
2,000 HEK293 cells in 5 uL of culture medium containing 10% dialyzed FBS per well were dispensed into black wall/clear bottom 1536-well plates using a Multidrop Combi Dispenser (Thermo Scientific). The assay plates were incubated for 4-5 hr at 37C to allow cell attachment to the well bottom, followed by the transfer of 23 nL compound or DMSO vehicle by a pintool work station (Kalypsys, San Diego, CA). After the assay plates were incubated overnight at 37C and 5% CO2, fluorescence intensities in the assay plates were measured by an Envision (PerkinElmer, Shelton, CT) plate reader using three labels for measuring blue, green and red fluorescence at […] 460, 535 and 590nm respectively.

Structure (SMILES) | outcome
CCCSc1cc(OC)c(CCN)cc1OC | inactive
Oc1ccc2c3c1O[C@H]1[C@@H](O)C=C[C@H]4[C@H](C2)NCC[C@@]341 | inactive
CCC1(c2ccccc2)C(=O)NC(=O)N(C)C1=O (stereo not given) | inactive
CCCCCCC(=O)O[C@H]1CC[C@H]2[C@@H]3CC[C@H]4CC(=O)C=C(C)[C@]4(C)[C@H]3CC[C@]12C | inactive
CC(C)(C)c1ccc(O)cc1 | inactive
O=c1ccc2cc(O[C@@H]3O[C@H](CO)[C@@H](O)[C@H](O)[C@H]3O)c(O)cc2o1 | inactive
CC1(C)[C@H](C=C(Cl)Cl)[C@H]1C(=O)OCc1c(F)c(F)cc(F)c1F | inactive
CCCC(C)(COC(N)=O)COC(=O)NC1CC1 (stereo not given) | inactive
CCCCCCCCCC(=O)O[C@H]1CC[C@H]2[C@@H]3CCC4=CC(=O)CC[C@]4(C)[C@H]3CC[C@]12C | inactive
CC(=O)O[C@H]1C[C@H](O[C@H]2[C@@H](O)C[C@H](O[C@H]3[C@@H](O)C[C@H](OC4CC[C@@]5(C)[C@H](CC[C@@H]6[C@@H]5CC[C@]5(C)[C@@H](C7=CC(=O)OC7)CC[C@]65O)C4)O[C@@H]3C)O[C@@H]2C)O[C@H](C)[C@H]1O[C@@H]1O[C@H](CO)[C@@H](O)[C@H](O)[C@H]1O (stereo not given in full) | inactive
CC[C@H]1[C@@H]2C[C@H]3[C@@H]4N(C)c5ccccc5[C@]45C[C@@H](C2[C@H]5O)N3[C@@H]1O (stereo not given in full) | inactive
C[N+]1([O-])[C@@H]2CC[C@H]1CC(OC(=O)C(CO)c1ccccc1)C2 (stereo not given in full) | inactive
CNC1(c2ccccc2Cl)CCCCC1=O (stereo not given) | inactive
O[C@H]1[C@H]2[C@H](O)CCCN2C[C@H]1O | inactive
Cc1cc(C)cc(C(=O)OC2C[C@H]3CC[C@@H](C2)N3C)c1 (stereo not given in full) | inactive
C[C@@H](Cc1ccccc1)NCCC(c1ccccc1)c1ccccc1 | inactive
CCCCC[C@@H](O)C1C(=O)OC(C)[C@H](O)/C=C/C=C/C=C/C=C/C=C(\C)C(O)C(O)C(O)C[C@H](O)C[C@H](O)C[C@H](O)C[C@H](O)C[C@@H]1O (stereo not given in full) | inactive
CCN(CC)CCO[C@H]1CC[C@@]2(C)C(=CC[C@@H]3[C@@H]2CC[C@]2(C)C(=O)CC[C@@H]32)C1 | inactive
CCC1(c2ccccc2)C(=O)NC(=O)N(C(=O)c2ccccc2)C1=O (stereo not given) | inactive
O=P1(N(CCCl)CCCl)NC(OO)CCO1 (stereo not given) | inactive

Structure (SMILES) | outcome
O=C1CN=C(c2ccccc2)c2cc(Cl)ccc2N1 | inactive
Cc1ccccc1-n1c(CF)nc2ccc(N)cc2c1=O | inactive
Oc1c(Cl)cc(Cl)cc1Cl | inactive
CNC(=O)Oc1ccccc1C(=O)Nc1ccccc1 | inactive
CN1CCCC(=C(c2cccs2)c2cccs2)C1 | inactive
CC(C)[C@H]1C(=O)N2CCC[C@H]2[C@]2(O)O[C@](NC(=O)[C@@H]3C[C@@H]4c5cccc6[nH]cc(c56)C[C@H]4N(C)C3)(C(C)C)C(=O)N12 | inactive
COc1ccc2c(c1)C13CCCC[C@@H]1C(C2)N(C)CC3 (stereo not given in full) | inactive
CCCCc1ccc(C(=O)O)nc1 | inactive
C[C@]12CCC(=O)C[C@@H]1CC[C@@H]1[C@@H]2CC[C@@]2(C)[C@H]1CC[C@]2(C)O | inactive
CN=C1CN(O)C(c2ccccc2)=c2cc(Cl)ccc2=N1 | inactive
C/C=C(\CC)C(=O)NC(N)=O | inactive
C[N+]1(C)CCCCC1COC(=O)C(O)(c1ccccc1)c1ccccc1 (stereo not given) | inactive
Cc1ccc(N(SC(F)(Cl)Cl)S(=O)(=O)N(C)C)cc1 | inactive
O=c1c2ccccc2[se]n1-c1ccccc1 | inactive
CC(C)=CCN1CC[C@]2(C)c3cc(O)ccc3C[C@H]1[C@H]2C | inactive
S=C(S)N1CCNCC1 | inactive
CC(=O)[C@@]1(O)CC[C@H]2[C@@H]3CCC4=CC(=O)CC[C@]4(C)C3(F)[C@@H](O)C[C@@]21C (stereo not given in full) | inactive
CC(C)(O)[C@@H]1[C@H]2OC(=O)[C@@H]1[C@]1(O)C[C@H]3O[C@]34C(=O)O[C@H]2[C@]14C | inactive
Oc1cccc[c]1[Hg][Cl] | inactive
C[C@]12CCC(=O)C=C1C=C[C@@H]1[C@@H]2CC[C@@]2(C)[C@H]1CC[C@@]2(O)CCC(=O)O | inactive
